Source: the OligoGym collection

Target: CXorf56
Assay: pooled miR-30 sensor sort-seq; sequence = guide strand
Conditions: shRNA
Also: reference of the scale not given here.

**Q.** How did the sensor-assay potency score (higher = more potent) turn out when TTTCTCTAACTGGCAGTCCAGC was run?
**A.** -1.26

**Q.** For TTGGTCATCATCACCTTCTTAG, which sensor-assay potency score (higher = more potent) is on record?
**A.** -0.419

**Q.** ATATGAGTCAGCAACTTCCCTA was tested. Which sensor-assay potency score (higher = more potent) did it give?
**A.** -0.79

**Q.** Which sensor-assay potency score (higher = more potent) does the source give for TTCATTTTCGCTTTCTTGGCTT here?
**A.** 0.484

**Q.** For TTGCCCATGTCTTTGGTCCGTT, which sensor-assay potency score (higher = more potent) is on record?
**A.** -0.538

Target: CYB5D1
Assay: as above
Conditions: shRNA

**Q.** TACAGAAGTATTGCAGGTGTGT was tested. Which sensor-assay potency score (higher = more potent) did it give?
**A.** 0.111

**Q.** Which sensor-assay potency score (higher = more potent) does the source give for TATTCCTGTGCCAATGACGTTA here?
**A.** -0.429

**Q.** With TAGCGGTGTAGGATTTCCCATA as the sequence, how does the sensor-assay potency score (higher = more potent) read?
**A.** -1.38

**Q.** For TTGAAGTACAGAAGTATTGCAG, which sensor-assay potency score (higher = more potent) is on record?
**A.** 0.794

**Q.** With TTTGGATCAAACCAGTGGCTGA as the sequence, how does the sensor-assay potency score (higher = more potent) read?
**A.** -1.34

**Q.** With TACGTCTTGAGTCTACACGAGT as the sequence, how does the sensor-assay potency score (higher = more potent) read?
**A.** -1.09

**Q.** How did the sensor-assay potency score (higher = more potent) turn out when TACTTGATCTTCTTGTATCATT was run?
**A.** -1.02

**Q.** Which sensor-assay potency score (higher = more potent) does the source give for TTAATGATGCGGATGCTCCGGG here?
**A.** -0.0268

**Q.** How did the sensor-assay potency score (higher = more potent) turn out when TGAAGTACAGAAGTATTGCAGG was run?
**A.** -0.202

**Q.** How did the sensor-assay potency score (higher = more potent) turn out when TACTGAGATAGTCAAATTCTTC was run?
**A.** -1.34
